Measurements reported in PubChem BioAssay (NCI).
Compounds without any hit were thinned out: in the full panel of roughly 83,000, 20% have a hit.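 Values shown are percent growth following 48 h exposure of cells in 96-well plates to a single concentration of compound; below 10 was considered active.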 Active and inactive are the calls of the source.

Experiments:
Experiment in all cases: NCI-60 one-dose screen, 48 h (100 = growth as untreated, 0 = no growth, -100 = all killed)
NCI-H23 lung = conditions: 10 µM unless noted
NCI-H226 lung = conditions: 10 µM unless noted
NCI-H322M lung = conditions: 10 µM unless noted
HOP-62 NSCLC = conditions: 10 µM unless noted
NCI-H460 lung = conditions: 10 µM unless noted
HOP-92 NSCLC = conditions: 10 µM
NCI-H522 lung = conditions: 10 µM unless noted
A549/ATCC NSCLC = conditions: 10 µM unless noted
786-0 renal = conditions: 10 µM unless noted
COLO 205 colon = conditions: 10 µM unless noted
DU-145 prostate = conditions: 10 µM unless noted
K-562 leukemia = conditions: 10 µM unless noted
MALME-3M melanoma = conditions: 10 µM unless noted
MDA-MB-231 breast = conditions: 10 µM unless noted
SF-268 CNS = conditions: 10 µM unless noted
SF-295 CNS = conditions: 10 µM unless noted
SF-539 CNS = conditions: 10 µM unless noted
UACC-257 melanoma = conditions: 10 µM unless noted

Measured: growth

COc1cc2oc(-c3cccc(NC(=O)c4cc(N)ccc4Cl)c3)cc(=O)c2c(OC)c1OC
inactive: NCI-H23 lung 102% | NCI-H226 lung 97.1% | NCI-H322M lung 105% | HOP-62 NSCLC 111% | NCI-H460 lung 104% | HOP-92 NSCLC 51.9% | NCI-H522 lung 101% | A549/ATCC NSCLC 103% | 786-0 renal 85.2% | COLO 205 colon 117% | DU-145 prostate 99.7% | K-562 leukemia 83.7% | MALME-3M melanoma 100% | MDA-MB-231 breast 87.8% | SF-268 CNS 98.2% | SF-295 CNS 91.4% | SF-539 CNS 94.8% | UACC-257 melanoma 127%

CCn1c(SCC(=O)Nc2cccc(C(=O)/C=C/c3ccc(C)cc3)c2)nc2ccccc2c1=O
inactive: NCI-H23 lung 76.9% | NCI-H226 lung 73.4% | NCI-H322M lung 86.7% | HOP-62 NSCLC 108% | NCI-H460 lung 98.2% | HOP-92 NSCLC 77.7% | NCI-H522 lung 81.1% | A549/ATCC NSCLC 68% | 786-0 renal 93.6% | COLO 205 colon 122% | DU-145 prostate 77.2% | K-562 leukemia 55.4% | MALME-3M melanoma 103% | MDA-MB-231 breast 92.1% | SF-268 CNS 87.2% | SF-295 CNS 104% | SF-539 CNS 86.5% | UACC-257 melanoma 105%

C=CCn1c(SCC(=O)Nc2ccc(C(=O)/C=C/c3ccc(C)cc3)cc2)nnc1-c1c[nH]c2ccccc12
inactive: NCI-H23 lung 97.7% | NCI-H226 lung 78.1% | NCI-H322M lung 97.1% | HOP-62 NSCLC 94.4% | NCI-H460 lung 102% | HOP-92 NSCLC 86.3% | NCI-H522 lung 81.3% | A549/ATCC NSCLC 75.9% | 786-0 renal 103% | COLO 205 colon 112% | DU-145 prostate 98.4% | K-562 leukemia 61.1% | MALME-3M melanoma 95% | MDA-MB-231 breast 89% | SF-268 CNS 79.4% | SF-295 CNS 66.9% | SF-539 CNS 90.9% | UACC-257 melanoma 112%

CC1(C)CC[C@]2(CN)CC[C@]3(C)C(=CC[C@@H]4[C@@]5(C)CCCNC(C)(C)[C@@H]5CC[C@]43C)[C@H]2C1
inactive: NCI-H23 lung 104% | NCI-H226 lung 105% | NCI-H322M lung 99% | HOP-62 NSCLC 93.9% | NCI-H460 lung 99.5% | HOP-92 NSCLC 81.2% | NCI-H522 lung 105% | A549/ATCC NSCLC 92.2% | 786-0 renal 92.8% | COLO 205 colon 109% | DU-145 prostate 109% | MALME-3M melanoma 102% | MDA-MB-231 breast 106% | SF-268 CNS 98.6% | SF-295 CNS 104% | SF-539 CNS 99.7% | UACC-257 melanoma 117%
active: K-562 leukemia 3.16%

N/C(=N\C(N)=N\c1nc2ccccc2s1)c1ccc(C(F)(F)F)cc1
inactive: NCI-H23 lung 39% | NCI-H226 lung 69.6% | NCI-H322M lung 100% | HOP-62 NSCLC 91% | NCI-H460 lung 22.6% | HOP-92 NSCLC 82.1% | NCI-H522 lung 88.1% | 786-0 renal 93% | COLO 205 colon 119% | DU-145 prostate 80.1% | K-562 leukemia 76.6% | MALME-3M melanoma 101% | MDA-MB-231 breast 84.5% | SF-268 CNS 74.3% | SF-295 CNS 69% | SF-539 CNS 98.7% | UACC-257 melanoma 115%
active: A549/ATCC NSCLC 6.31%

O=C(NCCn1ccnc1)c1ccc(-c2nc3ccc4[nH]ncc4c3c3c2CCCC3)cc1
inactive: NCI-H23 lung 71% | NCI-H226 lung 69.7% | NCI-H322M lung 83.8% | HOP-62 NSCLC 55.4% | NCI-H460 lung 59.9% | HOP-92 NSCLC 46.9% | A549/ATCC NSCLC 97.3% | 786-0 renal 75.6% | COLO 205 colon 56.1% | DU-145 prostate 62.7% | K-562 leukemia 24.1% | MALME-3M melanoma 41.9% | MDA-MB-231 breast 66.1% | SF-268 CNS 48% | SF-295 CNS 77.1% | SF-539 CNS 50.9% | UACC-257 melanoma 92.9%
active: NCI-H522 lung 3.21%

CCOC(=O)C(=O)CC(=O)N1C(=S)NC(=O)C1CC(C)C (stereo not given)
inactive: NCI-H23 lung 88.3% | NCI-H226 lung 99.1% | NCI-H322M lung 96.8% | HOP-62 NSCLC 101% | NCI-H460 lung 110% | HOP-92 NSCLC 99.6% | NCI-H522 lung 100% | A549/ATCC NSCLC 103% | 786-0 renal 96.1% | COLO 205 colon 107% | DU-145 prostate 108% | K-562 leukemia 107% | MALME-3M melanoma 101% | MDA-MB-231 breast 101% | SF-268 CNS 94.8% | SF-295 CNS 102% | SF-539 CNS 96.1% | UACC-257 melanoma 102%

Cc1ccc(-n2cc(/C=C/C(=O)c3ccc(O)cc3)c(-c3ccc(S(C)(=O)=O)cc3)n2)cc1
inactive: NCI-H23 lung 68.9% | NCI-H226 lung 99.6% | NCI-H322M lung 99.1% | HOP-62 NSCLC 76% | NCI-H460 lung 80.8% | HOP-92 NSCLC 110% | NCI-H522 lung 58.9% | A549/ATCC NSCLC 102% | 786-0 renal 94.4% | COLO 205 colon 111% | DU-145 prostate 82.8% | K-562 leukemia 17.8% | MALME-3M melanoma 44.9% | MDA-MB-231 breast 67.7% | SF-268 CNS 85.9% | SF-295 CNS 87.3% | SF-539 CNS 60.2% | UACC-257 melanoma 93.5%

COc1ccc(Cn2cc3c(c2-c2cc(OC)c(OC)c(OC)c2)CCc2c(CN4CCOCC4)noc2-3)cc1
inactive: NCI-H226 lung 57.9% | NCI-H322M lung 52.7% | HOP-62 NSCLC 45% | HOP-92 NSCLC 100% | NCI-H522 lung 12.3% | A549/ATCC NSCLC 32.9% | 786-0 renal 55.4% | COLO 205 colon 14.9% | DU-145 prostate 20% | K-562 leukemia 12.6% | MALME-3M melanoma 43.3% | MDA-MB-231 breast 31.8% | SF-268 CNS 47.7% | SF-295 CNS 13.3% | UACC-257 melanoma 73.4%
active: NCI-H23 lung 9.12% | NCI-H460 lung 8.85% | SF-539 CNS 3.49%

COC(=O)C1(C)CCC[C@]2(C)[C@H]3C[C@H]4C(C(C)C)=C[C@]3(CC[C@@H]12)[C@H]1[C@@H]4[C@@H](OC(=O)c2ccco2)CC[C@@H]1OC(=O)c1ccco1 (stereo not given in full)
inactive: NCI-H23 lung 104% | NCI-H226 lung 103% | NCI-H322M lung 106% | HOP-62 NSCLC 96.9% | NCI-H460 lung 117% | HOP-92 NSCLC 102% | NCI-H522 lung 99.6% | A549/ATCC NSCLC 102% | 786-0 renal 94.3% | COLO 205 colon 115% | DU-145 prostate 113% | K-562 leukemia 104% | MALME-3M melanoma 108% | MDA-MB-231 breast 101% | SF-268 CNS 108% | SF-295 CNS 98.3% | SF-539 CNS 103% | UACC-257 melanoma 110%

CC1=NC2=NC(=O)/C(=C3/N=C(C)C=C(c4ccccc4)N3N)NN2C(c2ccccc2)=C1
inactive: NCI-H23 lung 106% | NCI-H226 lung 88.3% | NCI-H322M lung 103% | HOP-62 NSCLC 94.3% | NCI-H460 lung 111% | HOP-92 NSCLC 100% | NCI-H522 lung 97.9% | A549/ATCC NSCLC 109% | 786-0 renal 108% | COLO 205 colon 114% | DU-145 prostate 105% | K-562 leukemia 101% | MALME-3M melanoma 44.3% | MDA-MB-231 breast 72.2% | SF-268 CNS 103% | SF-295 CNS 106% | SF-539 CNS 100% | UACC-257 melanoma 109%

COc1cc2c(cc1OC)C(Sc1ccc(C)cc1)c1c(nc(N)c(C#N)c1N)O2 (stereo not given)
active: NCI-H23 lung -74.1% | NCI-H226 lung -1.22% | NCI-H322M lung -93.9% | HOP-62 NSCLC -1.58% | NCI-H460 lung -54.9% | HOP-92 NSCLC -31.8% | NCI-H522 lung -29% | A549/ATCC NSCLC -38% | 786-0 renal -78.9% | COLO 205 colon -28.5% | DU-145 prostate -83% | K-562 leukemia 4.48% | MALME-3M melanoma -70.7% | MDA-MB-231 breast -41.4% | SF-268 CNS -54.5% | SF-295 CNS -84.1% | SF-539 CNS -86.3% | UACC-257 melanoma -35.2%

CCOC(=O)C(=O)/C(=C\c1ccc(Cl)cc1)C(=O)N1C(=S)NC(=O)C1CC(C)C (stereo not given)
inactive: NCI-H23 lung 96.5% | NCI-H226 lung 92% | NCI-H322M lung 95.3% | HOP-62 NSCLC 95.6% | NCI-H460 lung 102% | HOP-92 NSCLC 86.8% | NCI-H522 lung 91.7% | A549/ATCC NSCLC 104% | 786-0 renal 103% | COLO 205 colon 109% | DU-145 prostate 85.2% | K-562 leukemia 102% | MALME-3M melanoma 99.8% | MDA-MB-231 breast 90.8% | SF-268 CNS 100% | SF-295 CNS 99.9% | SF-539 CNS 103% | UACC-257 melanoma 105%

O=C(NNc1nc2cc(F)c(F)cc2n2c(CN3CC4CNCC4C3)ccc12)c1ncccn1 (stereo not given)
inactive: NCI-H23 lung 26% | NCI-H226 lung 10.6% | NCI-H322M lung 27.8% | HOP-92 NSCLC 20.2% | A549/ATCC NSCLC 15.2% | DU-145 prostate 24% | MALME-3M melanoma 10.3% | MDA-MB-231 breast 38.7% | SF-268 CNS 19.7%
active: HOP-62 NSCLC 0.597% | NCI-H460 lung 2.27% | NCI-H522 lung 0.166% | 786-0 renal 9.75% | COLO 205 colon 9.36% | K-562 leukemia 9.16% | SF-295 CNS -14.5% | SF-539 CNS 6.72% | UACC-257 melanoma 8.25%

C#Cc1ccc(C(=O)NCc2ccc(/C=C/C(=O)c3nccn3C)cc2)cc1
inactive: NCI-H23 lung 10% | NCI-H226 lung 31.9% | NCI-H322M lung 12.5% | HOP-62 NSCLC 27.5% | NCI-H522 lung 25.9% | A549/ATCC NSCLC 13.4% | 786-0 renal 19.3% | COLO 205 colon 22.8% | DU-145 prostate 21% | K-562 leukemia 18.8% | MALME-3M melanoma 69.5% | MDA-MB-231 breast 16.1% | SF-268 CNS 13.5% | SF-295 CNS 20.7% | UACC-257 melanoma 67.7%
active: NCI-H460 lung -45.4% | HOP-92 NSCLC -0.611% | SF-539 CNS -17%
